Experimental data reported in PubChem BioAssay.
Values joined by “and” are separate entries in the source; they are usually repeats but may differ in a detail not shown here. Identical values can stand only once. Results filed as inconclusive are left out. For part of these data: Measured potencies and affinities stand elsewhere. Active and inactive are the calls of the source.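 Rule for the calls, unless noted: active = normalized viability below 100% at a tested concentration; inactive = the rest.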

Experiments:
[1] = modulation of C. elegans fzo-1 (AID 1259413; call rule not given here;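 note: fzo-1 mutant C. elegans worms in liquid wells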); conditions: C. elegans fzo-1 modulator screen, mean read-out; stronger effect = higher value
[2] = EMT-state selective cytotoxicity in co-culture – imaging, PC-3E GFP, TEM4-18 mCherry, primary screen (AID 1345086;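 active = compounds killing one labelled cell type while sparing the other, by normalised counts and ratio limits, not self-fluorescent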;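 for all read-outs here: cells exposed to compound for 72 h before imaging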;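 for red/green cell ratio (normalised): normalised mesenchymal count divided by normalised epithelial count so high means epithelial killing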); conditions: PC-3E GFP / TEM4-18 mCherry co-culture, imaging cell counts, at 1 µM; for red/green cell ratio (normalised): actives lie on both sides, counts scaled to control wells, 1 = unselective
[3] = test system: Aerobactin synthetase IucA (Klebsiella pneumoniae); assay: inhibition of K. pneumoniae IucA enzyme – biochemical, Tocris library, absorbance (AID 1345561; call rule not given here;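 note: 100% = enzyme without compound and 0% = no enzyme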); conditions: purified IucA enzyme assay, absorbance (OD) read-out; stronger effect = lower value;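 tested at 8 µM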
[4] = viability loss in pontine glioma line – cell-based, SU-DIPG-XVII, MIPE5.0, CellTiter-Glo, qHTS, dose response (AID 1347060; cut-off not given, nearly all actives have AC50 up to about 26 µM;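 for AC50: cells exposed to compound for 48 hours before viability readout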); conditions: CellTiter-Glo ATP luminescence
[5] = viability loss in pontine glioma line – cell-based, JHH-DIPG-1, MIPE4.0, CellTiter-Glo, qHTS, dose response (AID 1347062; cut-off not given, nearly all actives have AC50 up to about 27 µM;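 for AC50: cells exposed to compound for two days before readout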); conditions: JHH-DIPG-1 viability, CellTiter-Glo ATP luminescence
[6] = viability loss in pontine glioma line – cell-based, SU-DIPG-IV, MIPE4.0, CellTiter-Glo, qHTS, dose response (AID 1347063; cut-off not given, nearly all actives have AC50 up to about 30 µM;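 note: compound exposure lasted 48 hours before the viability readout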); conditions: CellTiter-Glo ATP luminescence
[7] = viability loss in pontine glioma line – cell-based, SU-DIPG-XIII, MIPE5.0, CellTiter-Glo, qHTS, dose response (AID 1347064; cut-off not given, nearly all actives have AC50 up to about 23 µM;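 for AC50: cells exposed to compound for 48 hours before the viability read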); conditions: CellTiter-Glo ATP luminescence
[8] = viability loss in pontine glioma line – cell-based, SU-DIPG-XXV, MIPE5.0, CellTiter-Glo, qHTS, dose response (AID 1347065; cut-off not given, nearly all actives have AC50 up to about 26 µM;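 note: cells exposed to compound for 48 hours before ATP readout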); conditions: CellTiter-Glo ATP luminescence
[9] = growth inhibition of DIPG cells – cell-based, MIPE4.0 library, CellTiter-Glo luminescence, qHTS (AID 1347066; cut-off not given, nearly all actives have AC50 up to about 30 µM;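 note: cells exposed to compound for 48 hours before readout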); conditions: SU-DIPG-VI viability, CellTiter-Glo ATP luminescence
[10] = JHH-DIPG-1 glioma cell viability, MIPE5.0 library, CellTiter-Glo luminescence, qHTS (AID 1347067; cut-off not given, nearly all actives have AC50 up to about 26 µM;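 note: cells exposed to compound for 48 hours before readout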); conditions: JHH-DIPG-1 glioma viability, CellTiter-Glo ATP luminescence
[11] = growth inhibition of DIPG cells – cell-based, MIPE5.0 library, qHTS (AID 1347068; cut-off not given, nearly all actives have IC50 up to about 30 µM;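 for IC50: cells exposed to compound for 48 hours before viability readout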); conditions: SU-DIPG-XXV viability
[12] = chitosan synthesis blockers in C. neoformans – flow cytometry, Cibacron Brilliant Red staining (AID 1347148; call rule not given here;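 note: compound exposure lasted three days at 37 degrees C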); conditions: Cryptococcus neoformans chitosan, stronger effect = lower value; at 10 µM unless noted
[13] = blockers of cellular phospholipid synthesis – cell-based, LOPAC library, screen 4, primary screen (AID 1347384; call rule not given here); conditions: animal cells, phospholipid biosynthesis inhibition screen; at 10 µM
[14] = MELAS cybrid and Rieske KO viability enhancers – cell-based, MELAS cybrids, Rieske KO mouse fibroblasts, CellTiter-Glo, primary screen (AID 1508586;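 active = mean z-score across replicates of 1.96 or higher in either the MELAS or the Rieske mutant cell line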;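 note: z relative to plate mean and SD of compound and empty wells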); conditions: low glucose
[15] = molecular target: Protein kinase 7 (PK7), Plasmodium falciparum 3D7 (PF3D7_0213400) (UniProt Q7YTF7); assay: inhibition of Plasmodium PK7 catalytic activity – biochemical, TCAMS antimalarial set, Kinase-Glo luminescence (AID 1159587; call rule not given here); conditions: recombinant PfPK7, Kinase-Glo ATP depletion luminescence
[16] = molecular target: Calcium-dependent protein kinase 4 (Plasmodium falciparum (isolate 3D7)) (UniProt Q8IBS5); assay: PfCDPK4 kinase inhibitors, biochemical, TCAMS library (AID 1159588; cut-off not given, nearly all actives have IC50 up to about 0.91 µM); conditions: recombinant PfCDPK4, Kinase-Glo ATP depletion luminescence
[17] = viability loss in pontine glioma line – cell-based, SU-DIPG-XIII, MIPE4.0, CellTiter-Glo, qHTS, dose response (AID 1347061; cut-off not given, nearly all actives have AC50 up to about 37 µM;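 note: cells exposed to compound for 48 hours before readout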); conditions: CellTiter-Glo ATP luminescence
[18] = viability loss with induced miR-34 in A549 – imaging, A549 dox-inducible miR-34, nuclei and caspase counts, primary screen (AID 1347080;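 active = compounds whose cell count with miR-34 switched on is under 0.7 times the count with it off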); conditions: A549 miR-34 inducible, Hoechst nuclei count, 48 h
[19] = compounds altering HSF1 focus formation in cells – imaging, Selleck Cancer Library (AID 1347162; in the data active = plate-normalised HSF1 focus index below about 0.46); conditions: human cells, HSF1 nuclear foci imaging, at 10 µM; SSMD: measured here: HSF1 foci SSMD mean; cell count: measured here: cell number; plate-normalised HSF1 focus index: stronger effect = lower value
[20] = drug combination growth inhibition, ovarian cancer – cell-based, oncology-focused library, rucaparib conditional, profiling panel (AID 1508598); conditions: patient-derived ovarian cancer cells, CellTiter-Glo viability, 144 h, stronger effect = lower value
[21] = measured here: epithelial PC-3E GFP cell survival
[22] = measured here: mesenchymal TEM4-18 mCherry cell survival
[23] = MELAS cybrid survival, CellTiter-Glo 48 h, stronger effect = higher value
[24] = Rieske KO mouse fibroblast survival, CellTiter-Glo 72 h
[25] = stronger effect = lower value, cell number ratio, induced over uninduced
[26] = measured here: relative caspase fold change +Dox/-Dox
[27] = measured here: total cells with miR-34 induction, stronger effect = lower value
[28] = measured here: total cells without miR-34 induction

Protein kinase 7 (PK7), Plasmodium falciparum 3D7 (PF3D7_0213400), sequence (Q7YTF7 1-343): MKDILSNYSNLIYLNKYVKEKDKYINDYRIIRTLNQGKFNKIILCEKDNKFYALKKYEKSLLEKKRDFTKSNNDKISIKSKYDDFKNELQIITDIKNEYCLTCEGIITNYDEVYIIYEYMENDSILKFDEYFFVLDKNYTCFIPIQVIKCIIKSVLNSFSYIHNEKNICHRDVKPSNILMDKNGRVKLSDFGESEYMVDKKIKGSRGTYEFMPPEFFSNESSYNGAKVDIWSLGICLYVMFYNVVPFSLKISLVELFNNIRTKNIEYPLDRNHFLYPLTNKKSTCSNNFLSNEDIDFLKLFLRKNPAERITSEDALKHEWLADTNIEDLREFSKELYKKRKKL
Calcium-dependent protein kinase 4 (Plasmodium falciparum (isolate 3D7)), sequence (Q8IBS5 whole entry, looked up): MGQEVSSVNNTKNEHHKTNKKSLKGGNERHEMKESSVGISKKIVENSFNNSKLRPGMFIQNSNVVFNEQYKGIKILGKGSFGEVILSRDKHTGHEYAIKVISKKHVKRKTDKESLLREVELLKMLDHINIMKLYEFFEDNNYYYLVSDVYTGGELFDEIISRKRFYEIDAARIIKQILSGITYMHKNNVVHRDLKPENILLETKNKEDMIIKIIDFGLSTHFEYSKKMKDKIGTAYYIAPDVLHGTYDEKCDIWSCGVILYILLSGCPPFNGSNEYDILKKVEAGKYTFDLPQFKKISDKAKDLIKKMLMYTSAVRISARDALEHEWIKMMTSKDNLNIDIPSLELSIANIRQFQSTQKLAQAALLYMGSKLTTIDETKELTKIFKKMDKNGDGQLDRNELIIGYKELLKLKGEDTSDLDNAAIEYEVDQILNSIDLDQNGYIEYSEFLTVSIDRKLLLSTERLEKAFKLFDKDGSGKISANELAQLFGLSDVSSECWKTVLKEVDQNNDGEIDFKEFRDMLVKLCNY

COc1ccc(C2CNC(=O)C2)cc1OC1CCCC1 (configuration not stated)
inactive: mean signal [1] 251 | red/green cell ratio (normalised) [2] 0.93 | remaining activity [3] 98.4% | outcome [4] | outcome [5] | outcome [6] | outcome [7] | outcome [8] | outcome [9] | outcome [10] | outcome [11] | fold fluorescence [12] 10.1 [at 181.6 µM] | outcome [13]
0.97: normalised cell number [2, 22]
1.05: normalised cell number [2, 21]

CN1CCC(=C2c3ccccc3CC(=O)c3sccc32)CC1
inactive: mean signal [1] 231 | red/green cell ratio (normalised) [2] 0.94 | remaining activity [3] 118% | outcome [4] | outcome [5] | outcome [8] | outcome [9] | outcome [10] | outcome [11] | outcome [13] | z-score [14, 23] -0.303 and -0.251 and -0.573
1.1: normalised cell number [2, 22]
1.17: normalised cell number [2, 21]
-0.862 and -0.369 and 0.333: z-score [14, 24]

COc1cc2c(cc1OC)-c1cc(=Nc3c(C)cc(C)cc3C)n(C)c(=O)n1CC2
inactive: outcome [15] | outcome [16] | remaining activity [3] 110% | fold fluorescence [12] 11.7 [at 123.3 µM] | outcome [13] | z-score [14, 23] 1.02
1.81: z-score [14, 24]

CC(C)(C)C(O)/C=C/c1ccc2c(c1)OCO2 (configuration not stated)
inactive: mean signal [1] 280

COc1ccccc1N1CCN(CC(O)COc2cccc3ccccc23)CC1 (configuration not stated)
0.8: normalised cell number [2, 22]
1.13: normalised cell number [2, 21]
inactive: mean signal [1] 202 | red/green cell ratio (normalised) [2] 0.7 | remaining activity [3] 100% | outcome [17] | outcome [5] | outcome [9] | outcome [10] | outcome [11] | outcome [13]

COc1cc2c(Nc3ccc(Br)cc3F)ncnc2cc1OCC1CCN(C)CC1
-3.85: SSMD [19]
1750: cell count [18, 27]
1.03: fold change [18, 26]
1950: cell count [18, 28]
inactive: outcome [15] | outcome [16] | fold change [18, 25] 0.896 | plate-normalised HSF1 focus index [19] 0.799 | z-score [14, 23] -0.0745 | viability ([20]; at 0.000305 µM, OCI-C5x cells, with rucaparib 10 µM, 100% = cells with rucaparib alone) 108% | viability ([20]; at 0.000305 µM, OCI-C5x cells, without rucaparib) 109% | viability ([20]; at 0.00122 µM, OCI-C5x cells, with rucaparib 10 µM, 100% = cells with rucaparib alone) 103% | viability ([20]; at 0.00122 µM, OCI-C5x cells, without rucaparib) 106% | viability ([20]; at 0.00122 µM, OCI-P5x cells, without rucaparib) 100% | viability ([20]; at 0.00488 µM, OCI-C5x cells, with rucaparib 10 µM, 100% = cells with rucaparib alone) 122% | viability ([20]; at 0.00488 µM, OCI-C5x cells, without rucaparib) 111% | viability ([20]; at 0.00488 µM, OCI-P5x cells, without rucaparib) 104% | viability ([20]; at 0.0195 µM, OCI-C5x cells, with rucaparib 10 µM, 100% = cells with rucaparib alone) 110% | viability ([20]; at 0.0195 µM, OCI-C5x cells, without rucaparib) 118% | viability ([20]; at 0.0195 µM, OCI-P5x cells, without rucaparib) 112% | viability ([20]; at 0.0781 µM, OCI-C5x cells, with rucaparib 10 µM, 100% = cells with rucaparib alone) 111% | viability ([20]; at 0.0781 µM, OCI-C5x cells, without rucaparib) 118% | viability ([20]; at 0.0781 µM, OCI-P5x cells, without rucaparib) 101% | viability ([20]; at 0.313 µM, OCI-C5x cells, with rucaparib 10 µM, 100% = cells with rucaparib alone) 112% | viability ([20]; at 0.313 µM, OCI-C5x cells, without rucaparib) 113% | viability ([20]; at 0.313 µM, OCI-P5x cells, without rucaparib) 103% | viability ([20]; at 1.25 µM, OCI-C5x cells, with rucaparib 10 µM, 100% = cells with rucaparib alone) 111% | viability ([20]; at 1.25 µM, OCI-C5x cells, without rucaparib) 116% | viability ([20]; at 1.25 µM, OCI-P5x cells, without rucaparib) 102%
4710: cell count [19]
-0.742: z-score [14, 24]
active: AC50 [4] 6.61 µM | AC50 [17] 3.72 µM | AC50 [5] 16.6 µM | AC50 [7] 18.6 µM | AC50 [8] 14.8 µM | AC50 [9] 20.9 µM | AC50 [10] 20.9 µM | IC50 [11] 26.3 µM | viability ([20]; at 0.000305 µM, OCI-P5x cells, with rucaparib 20 µM, 100% = cells with rucaparib alone) 82.1% | viability ([20]; at 0.000305 µM, OCI-P5x cells, without rucaparib) 95.9% | viability ([20]; at 0.00122 µM, OCI-P5x cells, with rucaparib 20 µM, 100% = cells with rucaparib alone) 92.5% | viability ([20]; at 0.00488 µM, OCI-P5x cells, with rucaparib 20 µM, 100% = cells with rucaparib alone) 87.8% | viability ([20]; at 0.0195 µM, OCI-P5x cells, with rucaparib 20 µM, 100% = cells with rucaparib alone) 90.3% | viability ([20]; at 0.0781 µM, OCI-P5x cells, with rucaparib 20 µM, 100% = cells with rucaparib alone) 88% | viability ([20]; at 0.313 µM, OCI-P5x cells, with rucaparib 20 µM, 100% = cells with rucaparib alone) 83.3% | viability ([20]; at 1.25 µM, OCI-P5x cells, with rucaparib 20 µM, 100% = cells with rucaparib alone) 78.7% | viability ([20]; at 5 µM, OCI-C5x cells, with rucaparib 10 µM, 100% = cells with rucaparib alone) 55.4% | viability ([20]; at 5 µM, OCI-C5x cells, without rucaparib) 51.8% | viability ([20]; at 5 µM, OCI-P5x cells, with rucaparib 20 µM, 100% = cells with rucaparib alone) 43.9% | viability ([20]; at 5 µM, OCI-P5x cells, without rucaparib) 78.9%

Cc1cccc(C)c1OCC(C)N (configuration not stated)
inactive: mean signal [1] 227 | red/green cell ratio (normalised) [2] 1.08 | remaining activity [3] 104% | outcome [13] | z-score [14, 23] -0.0413 and -0.119
-0.286 and -0.0916: z-score [14, 24]
1.22: normalised cell number [2, 22]
1.13: normalised cell number [2, 21]

CC1CCN(CCCC(=O)c2ccc(F)cc2)CC1
9000 and 9720 and 9030: cell count [18, 27]
inactive: mean signal [1] 246 | red/green cell ratio (normalised) [2] 0.9 | remaining activity [3] 103% | fold change [18, 25] 0.922 and 0.888 and 0.964
0.97: normalised cell number [2, 21]
0.88: normalised cell number [2, 22]
0.574 and 0.823 and 1.18: fold change [18, 26]
9760 and 10900 and 9370: cell count [18, 28]

Oc1ccc(C2CNCCc3c2cc(O)c(O)c3Cl)cc1 (configuration not stated)
1.1: normalised cell number [2, 21]
-0.363 and -0.533: z-score [14, 24]
1.17: normalised cell number [2, 22]
inactive: mean signal [1] 286 | red/green cell ratio (normalised) [2] 1.06 | remaining activity [3] 110% | outcome [4] | outcome [17] | outcome [5] | outcome [7] | outcome [8] | outcome [9] | outcome [10] | outcome [11] | outcome [13] | z-score [14, 23] 0.526 and 0.283

COCCCC/C(=N\OCCN)c1ccc(C(F)(F)F)cc1
1.02 and 0.609 and 0.939: fold change [18, 26]
1.01: normalised cell number [2, 22]
9200 and 9520 and 7960: cell count [18, 28]
1.1: normalised cell number [2, 21]
-0.626: z-score [14, 24]
9020 and 8820 and 7770: cell count [18, 27]
inactive: mean signal [1] 245 | red/green cell ratio (normalised) [2] 0.92 | remaining activity [3] 125% | outcome [5] | outcome [6] | outcome [9] | fold change [18, 25] 0.98 and 0.926 and 0.976 | outcome [13] | z-score [14, 23] 0.622

O=C(O)/C=C/c1ccc(Cn2ccnc2)cc1
0.0439 and 0.14: z-score [14, 24]
1.05: normalised cell number [2, 22]
inactive: mean signal [1] 275 | red/green cell ratio (normalised) [2] 1.06 | remaining activity [3] 107% | outcome [4] | outcome [17] | outcome [5] | outcome [6] | outcome [7] | outcome [8] | outcome [9] | outcome [11] | z-score [14, 23] -1.23 and 0.348
1: normalised cell number [2, 21]
